What was measured:
Conditions in all cases: concentration: 1 μM, replicates: in singlicate; n = 1
[1] = tested on: T1, TAK1
T1 construct: gene MAP3K7

[2] = tested on: TAOK1
[3] = tested on: TAOK2
[4] = tested on: TAOK3
[5] = tested on: TBK1
[6] = tested on: TEC
[7] = tested on: TESK1
[8] = tested on: TGFBR1
[9] = tested on: TGFBR2
[10] = tested on: TIE1
[11] = tested on: T2, TIE2
T2 construct: gene TEK

[12] = tested on: TLK1
[13] = tested on: TLK2
[14] = tested on: TNIK
[15] = tested on: TNK1
[16] = tested on: TNK2
[17] = tested on: TNNI3K
[18] = tested on: T3, TRKA
T3 construct: gene NTRK1

[19] = tested on: TRKB
[20] = tested on: T4, TRKC
T4 construct: gene NTRK3
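Note: KINOMEscan kinase panel screen.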

| Compound | %Inh [1] | %Inh [2] | %Inh [3] | %Inh [4] | %Inh [5] | %Inh [6] | %Inh [7] | %Inh [8] | %Inh [9] | %Inh [10] | %Inh [11] | %Inh [12] | %Inh [13] | %Inh [14] | %Inh [15] | %Inh [16] | %Inh [17] | %Inh [18] | %Inh [19] | %Inh [20] |
| --- | --- | --- | --- | --- | --- | --- | --- | --- | --- | --- | --- | --- | --- | --- | --- | --- | --- | --- | --- | --- |
| COc1ccc(Nc2nccc(N3CCC(NS(=O)(=O)c4ccc(NC(C)=O)cc4)C3)n2)cc1 (stereo not shown) [GSK1379729] | 0% | 2% | 0% | 2% | 11% | 3% | 16% | 7% | 7% | 20% | 8% | 0% | 0% | 0% | 18% | 12% | 100% | 65% | 0% | 19% |
| Nc1n[nH]c2nnc(-c3ccccc3)c(-c3ccccc3)c12 [GW554060] | 0% | 0% | 0% | 0% | 8% | 0% | 2% | 12% | 0% | 8% | 0% | 0% | 0% | 0% | 0% | 19% | 0% | 0% | 14% | 24% |
| O=C(NCc1cccs1)c1cc(C(=O)c2c(Cl)cccc2Cl)c[nH]1 [GW823670] | 0% | 0% | 7% | 0% | 6% | 0% | 0% | 27% | 0% | 8% | 2% | 0% | 0% | 5% | 26% | 0% | 0% | 0% | 0% | 0% |
| CN1C(=O)C(Nc2cc(Cl)c(O)c(Cl)c2)=C(c2ccc(Cl)cc2)C1=O [SB-404321] | 0% | 0% | 0% | 0% | 4% | 0% | 0% | 6% | 0% | 0% | 0% | 0% | 0% | 0% | 22% | 0% | 0% | 52% | 36% | 10% |
| COc1cc(Nc2nccc(N3CCC(NC(=O)C4COc5ccccc5O4)C3)n2)cc(OC)c1OC (stereo not shown) [GSK1379761] | 7% | 11% | 0% | 5% | 0% | 0% | 33% | 12% | 0% | 17% | 0% | 8% | 0% | 0% | 28% | 6% | 0% | 77% | 31% | 61% |
| COc1cccc(C2=C(Nc3cccc(C(=O)O)c3)C(=O)NC2=O)c1 [SB-390770] | 0% | 0% | 0% | 0% | 12% | 0% | 28% | 1% | 0% | 27% | 37% | 7% | 0% | 4% | 0% | 12% | 8% | 56% | 0% | 0% |
| CN1C(=O)C(Nc2ccccc2)=C(c2ccccc2)C1=O [SB-300079] | 0% | 0% | 34% | 0% | 21% | 0% | 2% | 22% | 0% | 0% | 0% | 3% | 41% | 7% | 0% | 0% | 0% | 0% | 9% | 11% |
| Nc1n[nH]c2ncc(-c3ccccc3)cc12 [SB-517081] | 0% | 0% | 9% | 2% | 13% | 6% | 37% | 0% | 0% | 18% | 0% | 0% | 2% | 1% | 0% | 21% | 12% | 17% | 37% | 31% |
| O=C(Nc1n[nH]c2nc(-c3ccccc3)c(Cl)cc12)C1CC1 [SB-734909] | 8% | 0% | 0% | 0% | 38% | 0% | 6% | 0% | 0% | 0% | 15% | 0% | 6% | 8% | 0% | 0% | 0% | 0% | 0% | 0% |
| COc1cc(Nc2nccc(N3CCC(NC(=O)C(C)c4ccc(Cl)cc4)C3)n2)cc(OC)c1OC (stereo not shown) [GSK1379757] | 0% | 0% | 0% | 0% | 14% | 0% | 27% | 0% | 0% | 10% | 0% | 0% | 0% | 0% | 0% | 6% | 0% | 63% | 0% | 43% |
| O=C1NC(=O)C(c2ccccc2)=C1Nc1cccc(O)c1 [SB-390534] | 0% | 30% | 22% | 18% | 14% | 0% | 13% | 6% | 0% | 22% | 13% | 26% | 98.4% | 16% | 5% | 0% | 4% | 0% | 0% | 37% |
